Several values for one entry are separate records, joined by “and”; a condition that tells them apart may be missing. Equal values may be shown once. Activity calls are given as the source filed them. Rule for the calls: active = hit-call score of the fitted dose curve at least 0.9, where 1 is the maximum; inactive = score below 0.9.

Data on 36 compounds can be found in PubChem BioAssay (EPA / NIEHS).

Read-out in this assay: C-C motif chemokine 2 (Homo sapiens) (UniProt P13500)
Nature of the assay: BSK_KF3CT_MCP1: BioMAP Diversity Plus: KF3CT Assay for Monocyte Chemoattractant Protein 1 (MCP1/CCL2) Biomarker Activity (AID 2283073). To be noted: primary human keratinocytes with fibroblasts; actives raise or lower the signal. The procedure:
BSK_KF3CT is a cell-based, multiplexed-readout assay that uses keratinocytes and foreskin fibroblasts, a human skin primary cell co-culture, with measurements taken at 24 hours after chemical dosing in a 96-well plate.BSK_KF3CT_MCP1 is an assay component measured in the BSK_KF3CT assay. It measures MCP-1 antibody related to regulation of gene expression using ELISA technology.Data from the assay component BSK_KF3CT_MCP1 was analyzed into 1 assay endpoint. This assay endpoint, BSK_KF3CT_MCP1, was analyzed with bidirectional fitting relative to DMSO as the negative control and baseline of activity. Using a type of binding reporter, gain or loss-of-signal activity can be used to understand changes in the signaling as they relate to the gene CCL2. Furthermore, this assay endpoint can be referred to as a primary readout, because this assay has produced multiple assay endpoints where this one serves a signaling function. To generalize the intended target to other relatable targets, this assay endpoint is annotated to the cytokine intended target family, where the subfamily is chemotactic factor.
The levels of cell surface (or secreted, indicated by the prefix "s") biomarker endpoints were measured by ELISA. Overt cytotoxicity to cells in confluent adherent cultures (all systems other than the BT system) was assessed by measuring total protein levels using sulforhodamine B (SRB) staining in parallel cultures at the time of biomarker measurements, indicated as SRB endpoints. For proliferation assays for adherent cell types, individual cell types are cultured at sub-confluence and relative cell numbers quantified by SRB staining at time points optimized for each system (48 h: 3C and CASM3C systems; 72 h: BT and HDF3CGF systems; 96 h: SAg system). SRB was performed by staining cells with 0.1% SRB after fixation with 10% TCA and reading wells at 560 nm.Viability and proliferation of PBMC (T cells) was quantified by Alamar Blue reduction for the SAg and BT systems. For PBMC viability (referred to as PBMC Cytotoxicity within the assay endpoint names), cells were plated (75,000/well in a 96-well plate) and then chemical samples added for 1 h before addition of activators, SEB and TSST-1 (20 ng/mL final concentration each). Cells were incubated for 90 h. Then, Alamar Blue (20 uL/well) (Invitrogen, Cat DAL1100) was added for 6 h, and the plates were read with a fluorescence microplate reader at 546/580 nm (excitation/emission). For PBMC proliferation, cells were plated and activated as above but incubated for only 16 h prior to addition of Alamar Blue. Plates were read after 6 h.
Turning to `O=C(Cl)c1cc(C(=O)Cl)cc(C(=O)Cl)c1`, the AC50 was 30.1 µM (active). On to `Nc1ccc(N)c(Cl)c1`, for which the outcome was inactive. Take `O=C(Nc1ccccc1SSc1ccccc1NC(=O)c1ccccc1)c1ccccc1`: the result was inactive.

On to `CCCCCCCCc1ccc(Nc2ccc(CCCCCCCC)cc2)cc1`, for which the result was inactive.

In the case of `COCc1c(C(C)C)nc(C(C)C)c(/C=C/[C@@H](O)C[C@@H](O)CC(=O)O)c1-c1ccc(F)cc1`, the AC50 was 0.071 µM (active). On to `COc1ccc2nc(N)sc2c1`, for which the result was inactive.

With `C=CCOCC(O)CCl` (stereo unspecified), the outcome was inactive. On the same count and under the same terms, as for `C=CC=CC=CCCCCC`, the entry is “inactive”.

In the case of `C=CC(=O)OCC(Br)CBr` (stereo unspecified), the outcome was inactive. Regarding `CCCCCCCCCCCCCCCC[N+](C)(C)CC`, the AC50 was 6.3 µM (active). `CC(C)C(=O)C(C)C`: the outcome was inactive. As for `C#CC1(O)CC[C@H]2[C@@H]3CCC4=CCCC[C@@H]4[C@H]3CC[C@@]21C` (stereo partly specified), the AC50 is 30.9 µM (active).

Consider `CO[Si](OC)(OC)c1ccccc1`, for which the result was inactive. Turning to `CCCCNc1ccc(NCCCC)c2c1C(=O)c1ccccc1C2=O`, the result was inactive. Turning to `C/C=C\C/C=C/CCCCCCCCOC(C)=O`, the AC50 is 20 µM (active).

Turning to `CCO[Si](C)(OCC)OCC`, the outcome was inactive.

`C=CCOc1c(Br)cc(Br)cc1Br`: the AC50 was 12.2 µM (active). As to `O=C1CCCN1CCO`, the result was inactive. Still for that read-out and setting: to `S=C(NC1CCCCC1)NC1CCCCC1` belongs “inactive”.

In the case of `c1ccc2c(c1)ccc1cc3c(ccc4ccccc43)cc12`, the result was inactive. Take `c1ccc2c(c1)ccc1ncccc12`: the result was inactive.

Consider `CCOC(=O)c1ccccc1C(=C1C=C(Br)C(=O)C(Br)=C1)c1cc(Br)c(O)c(Br)c1`, for which the half-maximal activity concentration (AC50) is 3.39 µM (active) and 3.47 µM (active). In the case of `O=Nc1ccc(O)cc1`, the outcome was inactive. Consider `O=C(c1ccc(O)cc1)c1ccc(O)cc1O`, for which the result was inactive.

Take `CCCCC/C=C\C/C=C\CCCCCCCC(=O)OC`: the AC50 was 28.7 µM (active).

Turning to `c1ccc(-c2ccccn2)nc1`, the outcome was inactive. In the case of `CCOc1nc(F)cc2nc(S(=O)(=O)Nc3c(Cl)cccc3C(=O)OC)nn12`, the result was inactive. On the same count and under the same terms, to `CN1C(=O)N(C)C(O)C1O` (stereo unspecified) belongs “inactive”; to `C=C[Si](OC(C)=O)(OC(C)=O)OC(C)=O`, “inactive”. Turning to `CC1OC1C1CCC2(C)OC2C1` (stereo unspecified), the outcome was inactive. The same measure, in the same setting: as for `CCCCC(CC)COCC1CO1` (stereo unspecified), the entry is “inactive”; as for `O=c1c2ccccc2oc2ccccc12`, “inactive”. As to `CC(C)(c1cc(Br)c(OCCO)c(Br)c1)c1cc(Br)c(OCCO)c(Br)c1`, the AC50 was 16.2 µM (active). Take `CCCCC(CC)COC(=O)c1ccccc1O` (stereo unspecified): the outcome was inactive. For `N#[N+]c1ccc2c(S(=O)(=O)[O-])cccc2c1O`, the result was inactive. Take `CCO[Si](CCCN=C=O)(OCC)OCC`: the outcome was inactive.

What is called AC50 is the concentration at which the activity in the assay is half-maximal.
